# Test results reported in PubChem BioAssay.
# For part of these data: Measured potencies and affinities stand elsewhere. Active and inactive are the calls of the source. Cut-off read from the data, not from the text of the source, unless noted: active = inhibition above about 80%; inactive = the rest.
# What was measured:
# [1] = polyglutamine-triggered caspase-3 activation inhibitors, cell-based (AID 1583); details: polyglutamine-induced caspase-3 activation, cell assay; stronger effect = higher value;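 tested at 10 µM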
# [2] = suppressors of polyQ aggregation in yeast, 75Q-TubU reporter (AID 1593); details: Yeast 75Q polyglutamine aggregation reporter
# [3] = rescue of polyQ-huntingtin neuronal dysfunction in worms, whole organism, C. elegans mechanosensory neurons, N-terminal huntingtin (AID 1599); details: touch response, stronger effect = higher value
# [4] = inhibitors of mitochondrial cytochrome c release, biochemical, purified mitochondria (AID 1603); details: stronger effect = lower value;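 note: mouse liver mitochondria challenged with calcium chloride; signal normalized to the plate average as 100%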
# [5] = inhibitors of polyQ protein aggregation (AID 1604); details: polyglutamine-induced protein aggregation inhibition assay; stronger effect = higher value; tested at 2.5 µM
# [6] = enhancers of glutamate uptake in motor neurons, MN-1 cell line (AID 1612); details: MN-1 motor neuron cells, stronger effect = higher value;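 note: tested at 1 µM final; 0% = mean of DMSO vehicle wells on each plate; positive means more glutamate uptake than control and negative means less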
# [7] = reducers of polyQ inclusions in PC12 cells, cell-based, NGF-treated PC12, GFPQ80 (AID 1614); details: PC12 NGF-treated GFP-polyQ80 inclusion reduction;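 note: lower means fewer inclusions and 0 means no inclusions at all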
# [8] = suppressors of polyglutamine aggregation in yeast, 75Q-TubH (AID 1616); details: S. cerevisiae 75Q-TubH polyglutamine aggregation suppression; stronger effect = higher value
# [9] = LFS_MB_P medulloblastoma growth inhibition, cell-based, chromothripsis tumors, cisplatin or BGB combos (AID 1671449); details: LFS_MB_P medulloblastoma cells;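 note: cells exposed for 96 hours; 0% = vehicle DMSO and 100% = killing by high DMSO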
# [10] = HDN33 neuroblastoma growth inhibition, cell-based, chromothripsis tumors, cisplatin or BGB combos (AID 1671450); details: HDN33 neuroblastoma cells, stronger effect = higher value;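 note: cells exposed to compound for four days; 0% = vehicle DMSO and 100% = cell killing by high DMSO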
# [11] = ICB984 medulloblastoma cell growth inhibition, synergistic combos for chromothripsis tumors, cisplatin or BGB combos (AID 1671451; call rule not given here;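 note: cells exposed for 96 hours before readout; 0% = vehicle DMSO and 100% = killing by high DMSO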); details: ICB984 medulloblastoma cells, drug combinations, stronger effect = higher value
# [12] = LFS_MB_1R medulloblastoma cell growth inhibition, synergistic combos for chromothripsis tumors, cisplatin or BGB combos (AID 1671452); details: LFS_MB_1R medulloblastoma cells, stronger effect = higher value;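 note: cells exposed for 96 hours before readout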
# [13] = HTB85 osteosarcoma cell growth inhibition, synergistic combos for chromothripsis tumors, BGB or cisplatin IC20 combos (AID 1671453); details: HTB85 osteosarcoma cells, drug combinations, stronger effect = higher value;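 note: cells exposed for 96 hours before readout; 0% = vehicle DMSO and 100% = high DMSO killing control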
# [14] = CRL2098 osteosarcoma cell growth inhibition, synergistic combos for chromothripsis tumors, BGB or cisplatin IC20 combos (AID 1671454); details: CRL2098 osteosarcoma cells, drug combinations, stronger effect = higher value;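 note: cells exposed for 96 h before readout; 0% = vehicle DMSO and 100% = killing by high DMSO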
# [15] = HD-MB03 medulloblastoma cell growth inhibition, synergistic combos for chromothripsis tumors, BGB or cisplatin IC20 combos (AID 1671455; in the data active = inhibition above about 83%;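 note: 0% = vehicle DMSO and 100% = high DMSO as cytotoxic control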); details: HD-MB03 medulloblastoma cells, stronger effect = higher value
# [16] = UWB1.289 ovarian carcinoma cell growth inhibition, synergistic combos for chromothripsis tumors, BGB or cisplatin combos (AID 1671456); details: UWB1.289 ovarian carcinoma cells, stronger effect = higher value;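 note: cells exposed to compound for four days; 0% = vehicle DMSO and 100% = killing by high DMSO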
# [17] = LFS_MB_2R medulloblastoma cell growth inhibition, synergistic combos for chromothripsis tumors, cisplatin combos (AID 1671457); details: LFS_MB_2R medulloblastoma cells, stronger effect = higher value;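 note: cells exposed to compound for four days before readout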
# [18] = MDA-MB-436 breast carcinoma cell growth inhibition, synergistic combos for chromothripsis tumors, BGB or cisplatin combos (AID 1671458; call rule not given here;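 note: cells exposed for 96 hours; 0% = vehicle DMSO and 100% = killing by high DMSO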); details: MDA-MB-436 breast carcinoma growth inhibition, drug combinations, stronger effect = higher value
# [19] = UWB1.289_BRCA1 ovarian cancer growth, cell-based, BGB or cisplatin combinations (AID 1671459); details: UWB1.289 BRCA1 ovarian carcinoma, drug combinations, stronger effect = higher value
# [20] = human astrocyte viability loss, single and combined drugs, cytotoxicity control for chromothriptic childhood tumor combination screen, cell-based, BGB or cisplatin IC20 combos (AID 1671460); details: Human astrocytes, drug combinations, stronger effect = higher value;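 note: cells exposed to compounds for 96 hours before viability readout; 0% = vehicle and 100% = killing control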
# [21] = growth inhibition of BT084 medulloblastoma cells, cell-based, ICGC_MB145, cisplatin and BGB IC40 combos (AID 1671461); details: drug combinations, stronger effect = higher value;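 note: cells exposed to drugs for 96 hours; 0% = vehicle DMSO and 100% = high DMSO full killing control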
# [22] = growth inhibition of RCMB18 medulloblastoma cells, cell-based, cisplatin and BGB IC40 combos (AID 1671462); details: stronger effect = higher value;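 note: cells exposed to compound for four days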
# [23] = growth inhibition of CRL1545 osteosarcoma cells, cell-based, cisplatin and BGB IC20 combos (AID 1671464); details: stronger effect = higher value;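 note: cells exposed to compound for 96 hours before readout; 0% = vehicle DMSO and 100% = high DMSO killing control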
# [24] = measured here: combination with BGB IC40, at 0.05 µM
# [25] = measured here: with BGB IC20 combination, at 0.5 µM
# [26] = measured here: with cisplatin IC20 combination, at 0.5 µM
# [27] = measured here: combination with cisplatin, at 0.5 µM
# [28] = measured here: combination with cisplatin, at 5 µM
structure (smiles),measurement,setting,value
CCC1(c2ccccc2)C(=O)NC(=O)NC1=O,inhibition,[1],-1.25%
same,score,[2],1.23
same,rescue above control,[3],9.64
same,cytochrome c release ratio,[4],0.88
same,inhibition of aggregation,[5],45.6%
same,glutamate uptake change,[6],11.7%
same,inclusion score,[7],2
same,aggregation suppression score,[8],1.66
same,inhibition,"[9]; at 0.5 µM, stronger effect = higher value",93.2% (active)
same,inhibition,"[9]; measured here: combination with BGB IC20, at 0.005 µM",-28.1%
same,inhibition,"[9]; measured here: combination with BGB IC40, at 0.005 µM",-59.2%
same,inhibition,[9]; [24],-45.6%
same,inhibition,"[9]; measured here: combination with cisplatin, at 0.5 µM, stronger effect = higher value",121%
same,inhibition,"[9]; measured here: combination with cisplatin, at 5 µM, stronger effect = higher value",-2.25%
same,inhibition,"[10]; BGB combo, at 5 µM",-9.62%
same,inhibition,[10]; at 0.5 µM,-12.9% (inactive)
same,inhibition,"[10]; cisplatin combo, at 5 µM",-2.75%
same,inhibition,[10]; [25],-25.3%
same,inhibition,[10]; [26],-2.08%
same,inhibition,"[10]; single agent, at 5 µM",3.79%
same,inhibition,"[11]; BGB IC20 combo, at 0.005 µM",-3.73%
same,inhibition,"[11]; BGB IC40 combo, at 0.005 µM",-9.29%
same,inhibition,"[11]; BGB IC40 combo, at 0.05 µM",-3.16%
same,inhibition,[11]; at 0.5 µM,-22.9% (inactive)
same,inhibition,"[11]; cisplatin combo, at 0.05 µM",-8.4%
same,inhibition,"[11]; cisplatin combo, at 0.5 µM",-26.1%
same,inhibition,"[11]; cisplatin combo, at 5 µM",-13.3%
same,inhibition,"[11]; measured here: 5 uM single agent, at 5 µM",-22.7%
same,inhibition,[12]; at 0.5 µM,-18.1% (inactive)
same,inhibition,[12]; [24],-31.8%
same,inhibition,[12]; [27],-10.4%
same,inhibition,[12]; [28],5.72%
same,inhibition,[13]; at 0.5 µM,-10.5% (inactive)
same,inhibition,"[13]; measured here: with BGB IC20, at 0.5 µM",-10.6%
same,inhibition,"[13]; measured here: with BGB IC20, at 5 µM",7.72%
same,inhibition,"[13]; measured here: with cisplatin IC20, at 0.5 µM",-9.45%
same,inhibition,"[13]; measured here: with cisplatin IC20, at 5 µM",10.2%
same,inhibition,"[13]; single agent, at 5 µM",-5.59%
same,inhibition,[14]; at 0.5 µM,-52.1% (inactive)
same,inhibition,"[14]; measured here: combination with BGB at IC20, at 0.5 µM",-60.5%
same,inhibition,"[14]; measured here: combination with cisplatin at IC20, at 0.5 µM",-54.7%
same,inhibition,[15]; at 0.5 µM,-4.07% (inactive)
same,inhibition,"[15]; measured here: combo with BGB at IC20, at 0.5 µM",2.98%
same,inhibition,"[15]; measured here: combo with cisplatin at IC20, at 0.5 µM",-10.5%
same,inhibition,[16]; at 0.5 µM,-5.54% (inactive)
same,inhibition,"[16]; measured here: inhibition with BGB combination, at 0.05 µM",-21.7%
same,inhibition,"[16]; measured here: inhibition with cisplatin combination, at 0.05 µM",-12%
same,inhibition,[17]; at 0.5 µM,-20.1% (inactive)
same,inhibition,[17]; [27],-6.12%
same,inhibition,[17]; [28],0.169%
same,inhibition,[18]; at 0.5 µM,-2.75% (inactive)
same,inhibition,"[18]; measured here: BGB combination, at 0.5 µM",-2.38%
same,inhibition,"[18]; measured here: BGB combination, at 5 µM",1.86%
same,inhibition,"[18]; measured here: cisplatin combination, at 0.5 µM",-5.56%
same,inhibition,"[18]; measured here: cisplatin combination, at 5 µM",-1.94%
same,inhibition,"[19]; BGB combination, concentration series, at 5 µM",22.9%
same,inhibition,[19]; at 0.5 µM,-1.68% (inactive)
same,inhibition,"[19]; cisplatin combination, concentration series, at 5 µM",16%
same,inhibition,[20]; at 0.5 µM,10.1% (inactive)
same,inhibition,"[20]; measured here: combo with BGB IC20, at 0.5 µM",11.5%
same,inhibition,"[20]; measured here: combo with cisplatin IC20, at 0.5 µM",13.6%
same,inhibition,[21]; at 0.5 µM,3.01% (inactive)
same,inhibition,"[21]; cisplatin combination, at 0.5 µM",4.39%
same,inhibition,"[21]; cisplatin combination, at 5 µM",0.177%
same,inhibition,"[21]; measured here: BGB IC40 combination 0.05 uM, at 0.05 µM",-27.4%
same,inhibition,"[21]; single agent, at 5 µM",8.07%
same,inhibition,[22]; at 0.5 µM,1.72% (inactive)
same,inhibition,"[22]; cisplatin combo, at 5 µM",5.8%
same,inhibition,"[22]; measured here: BGB IC40 combination, at 0.05 µM",-18.8%
same,inhibition,[22]; [27],-11.9%
same,inhibition,"[22]; single agent, at 5 µM",10.7%
same,inhibition,[23]; at 0.5 µM,-19.2% (inactive)
same,inhibition,[23]; [25],-11.8%
same,inhibition,[23]; [26],-24.8%
same,inhibition,"[23]; single agent, at 0.05 µM",8.97%
same,inhibition,"[23]; single agent, at 5 µM",-18.2%
CC(N)Cc1ccccc1 (centres undefined),inhibition,[1],18%
same,score,[2],0.93
same,rescue above control,[3],-1.93
same,cytochrome c release ratio,[4],0.82
same,inhibition of aggregation,[5],10.2%
same,glutamate uptake change,[6],31.4%
same,inclusion score,[7],2
same,aggregation suppression score,[8],0.923
